Experiment [1] can be described thus: reduced viability of SK-BR-3 breast cancer cells – cell-based, 24 h, human, pilot screen (AID 572;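 active = viability at or below 10% of carrier control in both of two separate runs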;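 also: compound exposure lasted between 18 and 24 h rather than exactly 24 h; 100% = carrier-treated control wells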). The settings on record: SK-BR-3 viability, CellTiter-Glo luminescence, at 10 µM, stronger effect = lower value. (In general: ATP-based viability assays read luminescence as a measure of living cells.)
Experiment [2] is described as follows: HUVEC growth inhibition – cell-based, human, primary screen (AID 575;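 active = viability at or below 30% in both replicate assays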;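 also: 100% = median of untreated cell wells with 0.1% DMSO on each plate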). Conditions: HUVEC proliferation, CellTiter-Glo luminescence, 72 h; at 10 µM; stronger effect = lower value.
Experiment [3] can be described thus: H69AR cell proliferation blockers – human, duplicate replicates, primary screen (AID 580;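 active = viability at or under a set limit in both replicates, limit being median viability minus 3 SD, cut at about 48% in these data, passing the limit was not always enough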;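 also: 100% = mean luminescence of untreated wells and 0% = no signal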). The settings on record: H69AR lung tumor cells viability, ATP luminescence, 72 h; at 10 µM; stronger effect = lower value.
The nature of experiment [4]: MRP1 drug-resistance reversers in H69AR cells – cell-based, doxorubicin co-treatment, pilot screen (AID 601;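 active = viability loss from added drug above about 55%, and viability with drug at most 40%, in both replicates, limit read from the data, passing the limit was not always enough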). The settings on record: CellTiter-Glo, 72 h, at 10 µM; for differential viability (reversal): stronger effect = higher value.
The nature of experiment [5]: yeast transport mutant growth inhibition pilot in 384-well plates, post-Golgi transport modulator project (AID 636; in the data active = inhibition above about 31%). Conditions: absorbance 615 nm, about 18 h, stronger effect = higher value.
The nature of experiment [6]: growth suppression of yeast trafficking mutant, preliminary HTS, modulators of trafficking downstream of Golgi apparatus project, 1536-format plate, OD 615 nm (AID 637; in the data active = inhibition above about 30%). Conditions: yeast transport mutant growth, absorbance 615 nm, 18 h; stronger effect = higher value.
Experiment [7] can be described thus: S. cerevisiae growth inhibition in permissive medium (OD615), pilot counter-assay for S. cerevisiae lifespan shortening project, permissive growth control (AID 705;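 active = growth inhibition above 25% in both replicates, a cutoff set 3 SD above the mean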). The settings on record: OD615, 24 h, at 10 µM, stronger effect = higher value.
Experiment [8] can be described thus: S. cerevisiae growth inhibition in restrictive medium, OD615, pilot screen, restrictive growth control, yeast lifespan reduction project (AID 706;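 active = growth inhibition above a set limit, 3 SD over mean compound inhibition, in both replicates, cut at about 43% in these data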;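 also: modified DeaD lifespan yeast strain shifted to restrictive glucose medium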). Conditions: OD615, 48 h, at 10 µM, stronger effect = higher value.
Experiment [9] in a line: doxorubicin toxicity protection in MRP-1 cells – H69AR cells, CellTiter-Glo, duplicate, MRP-1 activator project, pilot screen (AID 807;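 active = viability increase at or above a cutoff of the median across tested compounds plus 3 SD, cut at about 8.5% in these data, passing the limit was not always enough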;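 also: compound pretreatment 18-22 h then 72 h combined with doxorubicin; 0% = doxorubicin alone and 100% = vehicle without doxorubicin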). The settings on record: H69AR viability with doxorubicin, CellTiter-Glo luminescence; at 10 µM; stronger effect = higher value.
Experiment [10] is described as follows: viability of HCT116 without oncogenic beta-catenin – human colon tumor cells, pilot screen (AID 823;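 active = cell viability at or below a set limit in both duplicate runs, the limit being the all-compound median minus 4 SD, cut at about 23% in these data, passing the limit was not always enough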;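 also: 0% = wells killed by 20 µM Hyamine and 100% = untreated DMSO cell wells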). The settings on record: HCT116 beta-catenin knockout viability, CellTiter-Glo, 60 h; at 10 µM; stronger effect = lower value.
Experiment [11] in a line: viability of PTEN-null HCT116 cells – cell-based, HCT116 clonal line, CellTiter-Glo, pilot screen (AID 824;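 active = viability at or below 27.92% in each of two runs, the all-compound median minus 4 SD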;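 also: 0% = 20 µM Hyamine control and 100% = vehicle cell control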). Conditions: HCT116 PTEN-deleted viability, 60 h, at 10 µM, stronger effect = lower value.
Experiment [12] can be described thus: RAM pathway blockade in budding yeast – dse1pr::URA3 reporter, 5-FOA selection, pilot screen (AID 869).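 Also: 0% = DMSO wells with no growth and 100% = 10 µM 1-NA-PP1 with full growth; RAM network block rescues cells from 5-FOA so hits raise OD615 growth.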 Conditions: S. cerevisiae dse1pr::URA3 5-FOA growth, OD615, 2 d; at 10 µM; stronger effect = higher value; strain carries analog-sensitive mutant Cbk1 kinase.
Experiment [13] can be described thus: RAM signaling pathway blockade in yeast – S. cerevisiae, Pdr1DBD-CYC8 efflux-inhibited sensitized strain, primary screen (AID 1298;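 active = RAM network inhibition above 8.4% in each of two replicates, 3 SD over the compound average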;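 also: 0% = DMSO untreated cells without growth and 100% = 10 µM 1-NA-PP1 full growth; higher means more yeast growth rescued from 5-FOA killing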). The settings on record: S. cerevisiae cbk1-as DSE1-URA3 strain, 5-FOA growth OD615, 2 d; at 50 µM; stronger effect = higher value.
Experiment [14] is described as follows: Her2 expression decrease, cell viability multiplex – SKBR3 breast tumor cells, AlphaScreen, ATP viability, primary screen (AID 461;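 active = Her2 level under about 52% in both replicate screens, with viability over 70% of control, limit read from the data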;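 as to Her2 level: lower value means less Her2 protein in the cells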;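 as to viability: percent of carrier control wells set as 100% viability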). The settings on record: SKBR3 Her2 protein level, 18-24 h, measured here: SKBR3 viability, ATP luminescence, at 10 µM. (Bead proximity is the source of the signal in Alpha formats.)
Experiment [15] deals with Receptor tyrosine-protein kinase erbB-2 (Homo sapiens) (UniProt P04626). The description is as above. The settings on record: 18-24 h, at 10 µM, stronger effect = lower value.
Setting [16] is: H69AR cells + 2 uM doxorubicin, measured here: viability with 2 uM doxorubicin, stronger effect = lower value.
Setting [17] is: H69AR cells, compound alone cytotoxicity.

SMILES strings stand for the structures. Inconclusive results are not listed. Active and inactive are the calls of the source.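 The calls were made as follows, unless noted: active = inhibition over a set limit, the all-compound mean plus 3 SD, in both replicate runs; inconclusive = over that limit in just one replicate run; inactive = at or under that limit in both runs.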

By viability is commonly meant a read-out of living cells in per cent, often relative to untreated cells. As usually defined, the inhibition is the relative decrease from the control value, in per cent.

Sequence of Receptor tyrosine-protein kinase erbB-2 (Homo sapiens) (P04626 whole entry, looked up): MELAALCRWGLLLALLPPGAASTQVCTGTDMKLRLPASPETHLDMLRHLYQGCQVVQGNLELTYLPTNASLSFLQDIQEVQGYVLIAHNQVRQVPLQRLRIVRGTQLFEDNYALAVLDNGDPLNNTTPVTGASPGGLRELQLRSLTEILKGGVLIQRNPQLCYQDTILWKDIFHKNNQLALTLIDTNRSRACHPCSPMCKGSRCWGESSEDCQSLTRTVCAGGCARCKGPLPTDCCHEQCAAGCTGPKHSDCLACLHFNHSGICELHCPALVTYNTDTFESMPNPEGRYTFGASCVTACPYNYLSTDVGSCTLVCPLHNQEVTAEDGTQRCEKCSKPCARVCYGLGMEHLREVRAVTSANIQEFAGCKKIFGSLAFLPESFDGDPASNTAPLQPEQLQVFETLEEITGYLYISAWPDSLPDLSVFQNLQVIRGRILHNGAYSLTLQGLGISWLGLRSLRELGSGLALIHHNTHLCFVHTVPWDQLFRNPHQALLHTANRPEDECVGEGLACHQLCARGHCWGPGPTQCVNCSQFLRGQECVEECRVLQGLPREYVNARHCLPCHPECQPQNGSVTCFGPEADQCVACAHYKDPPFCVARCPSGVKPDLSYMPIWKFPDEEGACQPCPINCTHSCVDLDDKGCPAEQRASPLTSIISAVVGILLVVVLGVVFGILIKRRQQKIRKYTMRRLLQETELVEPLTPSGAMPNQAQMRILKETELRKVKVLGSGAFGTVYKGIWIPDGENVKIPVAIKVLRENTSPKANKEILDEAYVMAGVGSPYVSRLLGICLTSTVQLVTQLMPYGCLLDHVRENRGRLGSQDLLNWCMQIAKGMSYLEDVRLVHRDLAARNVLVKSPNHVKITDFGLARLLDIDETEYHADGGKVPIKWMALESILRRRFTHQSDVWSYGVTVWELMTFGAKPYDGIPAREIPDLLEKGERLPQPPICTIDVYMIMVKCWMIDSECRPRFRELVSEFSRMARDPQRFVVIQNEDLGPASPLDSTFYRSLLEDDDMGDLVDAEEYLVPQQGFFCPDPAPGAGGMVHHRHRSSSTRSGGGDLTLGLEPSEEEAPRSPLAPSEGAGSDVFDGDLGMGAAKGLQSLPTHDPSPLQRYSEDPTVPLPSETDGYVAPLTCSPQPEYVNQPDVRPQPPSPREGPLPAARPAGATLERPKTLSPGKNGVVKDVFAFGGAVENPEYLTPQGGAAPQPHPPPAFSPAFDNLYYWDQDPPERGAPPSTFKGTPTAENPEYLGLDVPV

Consider `COC(=O)c1ccc(NC(=O)C2C3CCC(C3)C2C(=O)O)cc1` (configuration not stated), for which the viability in [1] was 96% (inactive); in experiment [2] it was 113% (inactive); in experiment [3], 90.4% (inactive); in experiment [4] (setting [16]), 90%; in experiment [4] (setting [17]), 90.4%; in experiment [10], 93.7% (inactive). Also, in experiment [11], the viability is 93.6% (inactive). Moreover, the differential viability (reversal) in experiment [4] (H69AR cells + 2 uM doxorubicin) was 0.415% (inactive). For the same compound, the inhibition in experiment [5] was 2.13% (inactive); in experiment [6], 6.55% (inactive); in [12] it was 1.04% (inactive). The values for the growth inhibition in experiment [7] and in experiment [8] were 10.2% (inactive) and 1.67% (inactive), respectively. The viability increase in experiment [9] is -2.31% (inactive). In addition, the RAM network inhibition in [13] is 1.43% (inactive).

As for `CCOC(=O)CSC1=C(C#N)C(c2ccc(C)o2)CC(=O)N1` (configuration not stated), the viability in [14] was 98.5%; in [1], 98.5% (inactive); in experiment [3], 26.6% (active); in experiment [4] (setting [16]), 47.9%; in experiment [4] (setting [17]), 26.6%; in experiment [10], 13.7% (active). Further, in [11], the viability is 14.7% (active). In addition, the Her2 level in experiment [15] is 83.5% (inactive). The differential viability (reversal) in experiment [4] (H69AR cells + 2 uM doxorubicin) was -21.3% (inactive). The inhibition in [5] is -4.4% (inactive); in experiment [6], -0.66% (inactive); in experiment [12], 1.17% (inactive). Besides, the growth inhibition was -8.58% (inactive) in experiment [7] and 7.01% (inactive) in [8]. The viability increase in [9] is -5.31% (inactive). Also, in [13], the RAM network inhibition was 0.15% (inactive).

Take `Cc1cc(/C=N/n2cnnc2)c(C)n1-c1cccc(Cl)c1`: the viability in [14] was 84%; in [1], 84% (inactive); in experiment [3] it was 86.4% (inactive); in [4] (setting [16]), 65.9%; in experiment [4] (setting [17]), 86.4%; in experiment [10], 83.7% (inactive). Besides, the viability in experiment [11] is 73.2% (inactive). Moreover, the Her2 level in experiment [15] was 92% (inactive). The differential viability (reversal) in experiment [4] (H69AR cells + 2 uM doxorubicin) was 20.5% (inactive). Moreover, the inhibition in experiment [5] is -5.26% (inactive); in [6], 3.83% (inactive); in experiment [12], 2.75% (inactive). In addition, the growth inhibition in experiment [7] is -2% (inactive); in [8], 22.7% (inactive). The viability increase in experiment [9] was -3.15% (inactive). The RAM network inhibition in experiment [13] is 2.81% (inactive).

For `Cc1cc(C)c2c(=O)n(CC(=O)NCCCN3CCN(c4ccccc4F)CC3)sc2n1`, the viability is 107% in [14]; 107% (inactive) in experiment [1]; 3.21% (active) in experiment [3]; 1.19% in experiment [4] (setting [16]); 3.21% in [4] (setting [17]); 3.95% (active) in experiment [10]. The viability in [11] was 1.7% (active). In addition, the Her2 level in [15] was 70.5% (inactive). Further, the differential viability (reversal) in experiment [4] (H69AR cells + 2 uM doxorubicin) is 2.02% (inactive). Moreover, the inhibition in experiment [5] is -4.8% (inactive); in [6] it was 10% (inactive); in experiment [12], 1.52% (inactive). Further, the growth inhibition in experiment [7] was 16.2% (inactive); in experiment [8], 7.71% (inactive). Also, in experiment [9], the viability increase was -7.84% (inactive). Further, in experiment [13], the RAM network inhibition was 5% (inactive).

Consider `Cc1cc(C)c2c(=O)n(CC(=O)NCCCN3CCOCC3)sc2n1`, for which the viability in experiment [14] was 98%; in experiment [1] it was 98% (inactive); in experiment [2], 64.1% (inactive); in [4] (setting [16]), 35.5%; in experiment [4] (setting [17]), 39.8%; in experiment [11], 56.5% (inactive). In addition, the Her2 level in experiment [15] was 89.5% (inactive). In addition, the differential viability (reversal) in experiment [4] (H69AR cells + 2 uM doxorubicin) was 4.36% (inactive). In addition, the inhibition in [5] is -4.53% (inactive); in experiment [6], -2.67% (inactive); in experiment [12], 1.51% (inactive). Further, the growth inhibition in experiment [7] was 4.33% (inactive); in experiment [8] it was 0.575% (inactive). In addition, the viability increase in [9] is -4.85% (inactive). Moreover, the RAM network inhibition in [13] was 3.11% (inactive).

Take `Cn1c(=O)oc2cc(S(=O)(=O)N3CCN(c4ccccn4)CC3)ccc21`: the viability in experiment [14] is 88.5%; in experiment [1], 88.5% (inactive); in experiment [3] it was 73.8% (inactive); in experiment [4] (setting [16]), 73.5%; in experiment [4] (setting [17]), 73.8%; in experiment [10], 66% (inactive). In addition, the viability in [11] is 69.4% (inactive). For the same compound, the Her2 level in experiment [15] is 91.5% (inactive). Besides, the differential viability (reversal) in experiment [4] (H69AR cells + 2 uM doxorubicin) was 0.275% (inactive). Further, the inhibition in experiment [5] is 0.26% (inactive); in [6] it was -3.67% (inactive); in experiment [12], 1.97% (inactive). For the same compound, the growth inhibition is -8.03% (inactive) in experiment [7] and -3.75% (inactive) in experiment [8]. In addition, in experiment [9], the viability increase is -5.33% (inactive). Also, the RAM network inhibition in experiment [13] was 5.16% (inactive).

Turning to `O=C(CS(=O)(=O)c1cn(Cc2ccc(F)cc2)c2ccccc12)N1CCCCC1`, the viability was 92% in experiment [14]; 92% (inactive) in experiment [1]; 99.9% (inactive) in experiment [3]; 88% in experiment [4] (setting [16]); 99.9% in experiment [4] (setting [17]); 82.4% (inactive) in experiment [10]. In addition, in experiment [11], the viability was 82.9% (inactive). In experiment [15], the Her2 level is 88.5% (inactive). Moreover, the differential viability (reversal) in experiment [4] (H69AR cells + 2 uM doxorubicin) is 11.9% (inactive). Besides, the inhibition was -5.68% (inactive) in experiment [5], -5.17% (inactive) in experiment [6] and 2.3% (inactive) in experiment [12]. Moreover, the growth inhibition in [7] was -24.1% (inactive); in experiment [8] it was -12.8% (inactive). Also, in [9], the viability increase is -3.63% (inactive). For the same compound, the RAM network inhibition in [13] was 5% (inactive).

In the case of `CCOC(=O)c1ccc(N=c2sc(C(=O)OC)cc(=O)n2Cc2ccco2)cc1`, the viability in experiment [14] is 110%; in [1] it was 110% (inactive); in experiment [3] it was 1.51% (active); in [4] (setting [16]), 1.24%; in [4] (setting [17]), 1.51%; in [10], 5.04% (active). The viability in experiment [11] is 1.63% (active). For the same compound, in experiment [15], the Her2 level was -1.5% (active). Moreover, the differential viability (reversal) in experiment [4] (H69AR cells + 2 uM doxorubicin) was 0.27% (inactive). Moreover, the inhibition was -3.21% (inactive) in [5], -1.33% (inactive) in experiment [6] and 1.42% (inactive) in [12]. The growth inhibition in experiment [7] is -11.7% (inactive); in experiment [8], -2.14% (inactive). Further, in experiment [9], the viability increase is -8.48% (inactive). The RAM network inhibition in experiment [13] was 7.3% (inactive).

As to `CC(=O)n1cc(-c2ccncc2)c2ccccc21`, the viability in experiment [14] was 94%; in experiment [1] it was 94% (inactive); in experiment [3], 85.3% (inactive); in [4] (setting [16]) it was 79.2%; in experiment [4] (setting [17]), 85.3%; in experiment [10], 86.7% (inactive). Also, the viability in experiment [11] was 82.6% (inactive). Further, the Her2 level in experiment [15] was 108% (inactive). The differential viability (reversal) in [4] (H69AR cells + 2 uM doxorubicin) is 6.14% (inactive). The inhibition is -7.2% (inactive) in [5], -3% (inactive) in [6] and 0.135% (inactive) in experiment [12]. The figures for the growth inhibition in [7] and in [8] were -5.77% (inactive) and -1.47% (inactive), respectively. In experiment [9], the viability increase is -3.7% (inactive). Also, in experiment [13], the RAM network inhibition was 0.27% (inactive).

The values above are taken from PubChem BioAssay.
